C diff growth – blocks growth of Clostridium difficile; growth activity, negative = inhibition, % at 16 µg/mL (by protocol); hit rate 0.25% among 86,000; Clostridium difficile clinical isolate growth, OD600, 24 h; stronger effect = lower value;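 active = mean growth activity at or below -80% and every replicate also at or below -80%; inconclusive = mean at or below -80% but some replicate above -80%; inactive = mean growth activity above -80%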
Pf Dd2 inh – P. falciparum Dd2 growth inhibition; SYBR Green, 72 h; stronger effect = lower value; activity change, % at 10 µM; hit rate 2.3% among 94,000; AID 1159554; in the data active = activity change below about -80%; inconclusive = no clear call, values can overlap the other calls
T cruzi growth-1 – T. cruzi proliferation inhibition. T. cruzi beta-gal in NIH3T3, GalScreen luminescence, 90 h. inhibition, % at 8.34 µM. hit rate 5.9% among 77,000;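 active = mean inhibition above about 93%, with at least 55% of replicates each passing it, limit read from the data, passing the limit was not always enough; inconclusive = only one of those two conditions holds; inactive = neither condition holds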
T cruzi growth-2 – Trypanosoma cruzi proliferation inhibition | shares compounds with T cruzi growth-1 | T. cruzi beta-gal in NIH3T3, GalScreen luminescence, 90 h | inhibition, % at 8.35 µM | hit rate 72% among 5,600;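 active = mean replicate inhibition above about 95% and at least 55% of replicates individually reaching it, limit read from the data; inconclusive = only one of the two criteria is met; inactive = neither criterion is met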
T cruzi growth-3 – blocks T. cruzi growth in NIH3T3 host cells; T. cruzi beta-gal in NIH3T3, GalScreen luminescence, 90 h; AID 651740; shares compounds with T cruzi growth-1; inhibition, % at 2.09 µM; hit rate 21% among 5,600;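 active = mean inhibition above about 95%, with at least 55% of replicates also reaching it, limit read from the data; inconclusive = meets just one of the two conditions; inactive = meets neither condition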
NIH3T3 tox – NIH/3T3 (mouse) viability loss; NIH/3T3 viability, CellTiter-Glo ATP luminescence, 90 h; hit rate 14% among 5,600; cytotoxicity (signal decrease), % at 8.35 µM; AID 651742; shares compounds with T cruzi growth-1;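 active = mean signal decrease across replicates above about 35% based on untreated-well scatter, with enough replicates individually passing, limit read from the data; inconclusive = no rule stated though some were filed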
NIH3T3 tox 2 – kills mouse NIH/3T3 fibroblasts | shares compounds with T cruzi growth-1 | NIH/3T3 viability, CellTiter-Glo ATP luminescence, 90 h | inhibition, % at 24.9 µM | hit rate 56% among 5,600 | AID 651744;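 active = mean loss of cell viability signal at or above a set limit, and enough replicates individually reaching it; inconclusive = meets only the mean limit or only the replicate share; inactive = meets neither condition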
Hits are given with their value; n = inactive; u = inconclusive; x = not tested or not shown; ! = not active in a repeat. Rows were chosen to be rich in hits. Some 6.7% of all compounds tested hit in one or more screens of this group.

SMILES | C diff growth | Pf Dd2 inh | T cruzi growth-1 | T cruzi growth-2 | T cruzi growth-3 | NIH3T3 tox | NIH3T3 tox 2
C[C@H]1CCCCO[C@@H](CN(C)Cc2ccc(C(F)(F)F)cc2)[C@@H](C)CN([C@@H](C)CO)C(=O)c2cc(NC(=O)NC3CCCCC3)ccc2O1 | n | n | n | x | x | x | x
CN1c2ccc(C#Cc3cccnc3)cc2[C@H]2[C@H](CCN2S(=O)(=O)c2ccc(F)cc2)[C@H]1CO | n | u | 97 | 102 | 111 | 37 | 42
COc1ccc(-c2ccc([C@H]3[C@H](CO)N4C(=O)CN(C(=O)c5ccccn5)C[C@@H]34)cc2)cc1 | n | n | x | x | x | x | x
O=C(c1ccccn1)N1CC[C@H]2[C@H](CO)Nc3ccc(-c4ccccc4)cc3[C@H]21 | n | n | 99 | u | n | n | n
C[C@@H]1CCCCO[C@H](CN(C)C(=O)NC2CCCCC2)[C@H](C)CN([C@@H](C)CO)C(=O)c2cc(NC(=O)Nc3ccc(C(F)(F)F)cc3)ccc2O1 | n | n | n | x | x | x | x
CN1CCN(C(=O)[C@@H]2[C@@H](CO)[C@@H]3Cn4c(cccc4=O)[C@H]2N3Cc2ccncc2)CC1 | n | x | 169 | n | n | n | n
C[C@@H]1CCCCO[C@H](CN(C)C(=O)Nc2ccc(C(F)(F)F)cc2)[C@@H](C)CN([C@@H](C)CO)C(=O)c2cc(NC(=O)c3ccncc3)ccc2O1 | n | n | n | x | x | x | x
CC(C)CC#Cc1cnc2c(c1)C(=O)N([C@H](C)CO)C[C@H](C)[C@H](CN(C)C(=O)c1cccnc1)O2 | n | n | n | x | x | x | x
CNC[C@@H]1OCCCC[C@H](C)Oc2ccc(NC(=O)c3ccccc3)cc2C(=O)N([C@@H](C)CO)C[C@H]1C | n | n | n | x | x | x | x
CC(=O)N(C)C[C@@H]1Oc2cc(C#Cc3cccc(F)c3)ccc2S(=O)(=O)N([C@@H](C)CO)C[C@H]1C | n | n | n | x | x | x | x
CN(C)C(=O)[C@@H]1[C@@H](CO)[C@@H]2Cn3c(ccc(-c4ccccc4)c3=O)[C@@H]2N1Cc1ccccc1 | n | n | n | x | x | x | x
C[C@H]1CCCCO[C@H](CN(C)S(=O)(=O)c2ccc(Cl)cc2)[C@@H](C)CN([C@@H](C)CO)C(=O)c2cc(NC(=O)Nc3ccc(C(F)(F)F)cc3)ccc2O1 | n | n | n | x | x | x | x
C[C@@H]1CCCCO[C@H](CN(C)S(=O)(=O)c2ccc(Cl)cc2)[C@H](C)CN([C@H](C)CO)C(=O)c2cc(NC(=O)Cc3ccccc3)ccc2O1 | n | n | 117 | 110 | 105 | n | n
CC1C=NC(S(=O)(=O)N2CC[C@@H]3[C@@H](CO)N(C)c4ccc(-c5ccc(F)cc5)cc4[C@@H]32)=N1 (some centres undefined) | n | n | n | x | x | x | x
C[C@H](CO)N1C[C@H](C)[C@@H](CN(C)S(=O)(=O)c2ccc(Cl)cc2)Oc2ccc(NC(=O)Cc3cn(C)c4ccccc34)cc2C1=O | n | n | n | x | x | x | x
OC[C@@H]1[C@@H](c2ccc(/C=C/c3ccccc3)cc2)[C@@H]2CN(Cc3cncnc3)CCCCN12 | n | n | n | x | x | x | x
CC(C)(O)C#Cc1ccc([C@H]2[C@@H](CO)N3CCCCN(C(=O)c4cccc(F)c4)C[C@H]23)cc1 | n | n | 110 | n | n | n | n
COCc1cn(CC[C@H]2CC[C@@H](NC(=O)Nc3ccc(F)cc3)[C@@H](CO)O2)nn1 | n | n | n | x | x | x | x
CCc1csc(N2[C@@H](C#N)[C@@H](c3ccc(-c4cccc(F)c4)cc3)[C@@H]2CO)n1 | n | n | 99.7 | u | n | 45.3 | 81.6
C[C@@H]1CN([C@H](C)CO)C(=O)CCCn2nncc2CO[C@@H]1CN(C)S(=O)(=O)c1cccc(F)c1 | n | n | 144! | 103 | n | n | n
Cc1cccc(S(=O)(=O)N2CC[C@@H]3[C@H]2c2cc(Br)ccc2N(C)[C@H]3CO)c1 | n | n | n | x | x | x | x
CCCC(=O)Nc1ccc2c(c1)C(=O)N(C)C[C@H](OC)[C@H](C)CN(CC1CCCC1)[C@@H](C)CO2 | x | n | n | x | x | x | x
CN(C)CCCNC(=O)C[C@H]1C=C[C@H](NS(=O)(=O)c2ccccc2)[C@@H](CO)O1 | x | n | n | x | x | x | x
O=C(N[C@H]1CC[C@H](CC(=O)N2CCOCC2)O[C@H]1CO)c1ccc2c(c1)OCO2 | n | n | n | x | x | x | x
CO[C@H]1CN(C)C(=O)c2ccc(NC(=O)C3CC3)cc2OC[C@@H](C)N(Cc2ccncc2)C[C@@H]1C | x | n | n | x | x | x | x
SMILES | C diff growth | Pf Dd2 inh | T cruzi growth-1 | T cruzi growth-2 | T cruzi growth-3 | NIH3T3 tox | NIH3T3 tox 2
C[C@@H]1CCCCO[C@@H](CN(C)C(=O)Nc2ccccc2)[C@H](C)CN([C@H](C)CO)C(=O)c2cc(NS(=O)(=O)c3ccc(Cl)cc3)ccc2O1 | n | n | n | x | x | x | x
C/C=C/c1ccc([C@@H]2[C@H](CN(C)S(=O)(=O)c3ccccc3)N[C@@H]2CO)cc1 | n | n | 108 | n | n | n | 37
C[C@H](CO)N1C[C@H](C)[C@H](CN(C)C(=O)Nc2ccc(F)cc2)Oc2cc(-c3ccc(F)cc3)ccc2S1(=O)=O | x | n | 119 | 104 | n | n | 56
CCS(=O)(=O)N1CC2(CN(Cc3ccccc3OC)[C@@H](CO)c3c2c2ccc(OC)cc2n3C)C1 | x | n | x | x | x | x | x
C[C@@H]1CN([C@@H](C)CO)C(=O)c2c(c3ccccc3n2C)-c2ccccc2CO[C@@H]1CN(C)C(=O)CCN(C)C | n | n | n | x | x | x | x
O=S(=O)(Cc1ccccc1)N1CCCCN2[C@@H](CO)[C@H](c3ccc(C#Cc4ccccc4)cc3)[C@@H]2C1 | n | n | 117 | 100 | n | 51 | 106
COc1cccc(-c2ccc3n(c2=O)C[C@@H]2[C@@H](CO)[C@H](C(=O)N(C)C)[C@H]3N2CC2CC2)c1 | n | n | n | x | x | x | x
CC(=O)NC[C@H]1[C@@H](c2ccc(-c3ccccc3F)cc2)[C@@H](CO)N1C(C)=O | n | n | n | x | x | x | x
C[C@@H]1CCCCO[C@@H](CN(C)C(=O)Nc2ccc(C(F)(F)F)cc2)[C@@H](C)CN([C@H](C)CO)C(=O)c2cc(NC(=O)c3ccncc3)ccc2O1 | n | n | x | x | x | x | x
COc1cccc(C#Cc2ccc3c(c2)O[C@H](CN(C)S(=O)(=O)c2ccccc2F)[C@H](C)CN([C@H](C)CO)S3(=O)=O)c1 | n | n | 130 | 107 | 107 | n | 38!
COc1cccc(C(=O)Nc2ccc3c(c2)OC[C@H](C)N(CCc2ccccc2)C[C@@H](C)[C@H](OC)CN(C)C3=O)c1 | x | n | 108 | 101 | n | n | n
